Screens: PubChem BioAssay, several laboratories
aSyn 5UTR inh = MLPCN primary screen, SNCA 5' untranslated region; alpha-synuclein 5'UTR reporter, inhibitor activity; inhibition, % (tested at 7.5 µM); hit rate 0.82% among 300,000; in the data active = inhibition above about 60%; inconclusive = no clear call, values can overlap the other calls;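 also: H4 neuroglioblastoma cells stably carrying SNCA 5'UTR luciferase fusion; 0% = DMSO wells and 100% = positive control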
H9c2 TAG inh = inhibitors of triacylglycerol accumulation, primary screen, cell-based, uHTS, fluorescence, H9c2. AID 651582, 2012. inhibition, % at 12.5 µM. H9c2 cells, Nile Red lipid (TAG) fluorescence; cells loaded with 200 µM oleic acid. hit rate 0.66% among 230,000;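 active = pattern-corrected inhibition of lipid staining of at least 50% with the nuclear-stain viability signal not falling by more than 50%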;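 also: 0% = DMSO wells and 100% = triacsin C control wells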
697 NFkB inh = inhibitors of PMA/ionomycin-induced NF-kB reporter, 697 cells, primary screen, B-cell NF-kB inhibitor project, cell-based, luminescence, uHTS; 697 B-cell NF-kB luciferase reporter, 16 h; inhibition, % at 4 µM; hit rate 0.33% among 330,000; in the data active = inhibition above about 35%
Gli-Sufu antag = Gli-Sufu pathway antagonists, primary screen, luciferase luminescence, Sufu-KO-LIGHT cells, uHTS; inhibition, % at 5 µM; hit rate 0.74% among 340,000; Sufu-KO-LIGHT fibroblasts, Gli luciferase reporter luminescence; AID 588413, 2011;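 active = inhibition above about 55%, limit read from the data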;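 also: 0% = DMSO-treated cells and 100% = wells with medium but no cells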
Shn3 3UTR inh = reduction of Shn3 3'UTR firefly luciferase signal, primary screen, Schnurri-3 inhibitor project, cell-based, Clone20 osteoblasts, set 2; hit rate 0.52% among 360,000; Clone20 osteoblast Shn3 3'UTR firefly luciferase, 24 h; AID 588674, 2011; inhibition, % at 12.5 µM;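 active = mean inhibition of at least 75% with every replicate also reaching 75%; inconclusive = mean inhibition at least 75% but some replicate below; inactive = mean inhibition below 75%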;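 also: 0% = median of neutral control wells and 100% = pilot-screen positive control compound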
Jurkat NFkB inh = inhibitors of induced NF-kB luciferase reporter, primary screen, TCR NF-kB activation inhibitor project, cell-based, luminescence, uHTS; Jurkat, PMA/ionomycin-induced NF-kB luciferase reporter; inhibition, % at 4 µM; hit rate 0.53% among 330,000; AID 435003, 2010; in the data active = inhibition above about 50%
TAG conf = triacylglycerol accumulation inhibitors, retest, confirmation, cell-based, single concentration, Nile Red fluorescence, H9c2; AID 651629, 2012; hit rate 71% among 990; inhibition, % at 12.5 µM; H9c2 lipid accumulation; cells loaded with 200 µM oleic acid; shares compounds with H9c2 TAG inh;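 active = mean inhibition across replicates of 40% or more; inactive = mean inhibition below 40%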;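 also: plate controls were DMSO only wells for no effect and Triacsin C treated wells for full effect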
* = called active by the depositor; ? = inconclusive; . = no result shown. Only some compounds are listed: those with a hit (about 2.3% of all), similar ones and a draw of the others.

SMILES	aSyn 5UTR inh	H9c2 TAG inh	697 NFkB inh	Gli-Sufu antag	Shn3 3UTR inh	Jurkat NFkB inh	TAG conf
O=C(NNC(=O)C12CC3CC(CC(C3)C1)C2)c1cnccn1	37	.	2	3	15	-1	.
Cc1nnc(NC(=O)c2ccc(S(=O)(=O)N3CCc4ccccc4C3)cc2)o1	-6	-8	-10	-6	-2	-21	.
COC(=O)CC1C(=O)NCCN1C(=O)c1ccc(S(=O)(=O)N2CCOCC2)cc1 (stereo not drawn)	-4	61*	-12	-19	-12	-8	7
CC(C)N(C#N)c1nc(N2CCOCC2)nc(N2CCOCC2)n1	13	51*	8	-5	10	-16	32
COc1cccc(CNC(C)(C)CO)c1OCc1ccc(Cl)cc1	-19	13	-1	9	9	7	.
O=C(NCCOc1nc(N2CCOCC2)nc(N2CCOCC2)n1)Nc1ccccc1	-4	54*	20	-12	6	1	30
Cc1ccc(NC(=O)Cn2nnc(-c3ccccc3NC(=O)c3cccs3)n2)cc1	67*	57*	-33	13	-1	45	71*
COc1ccc([C@H]2C=C(C(=O)O)O[C@@H](OCCCCO)C2)cc1	13	-2	7	1	-6	4	.
COc1cc(-c2coc3c(C(=O)NCc4ccc(C(F)(F)F)cc4)cccc23)ccc1O	.	54*	.	.	2	.	27
CC1(C)CC(=O)C2=C(C1)OC(N)=C(C#N)C21C(=O)N(CN2CCOCC2)c2ccccc21 (stereo not drawn)	-11	-8	-10	5	5	2	.
COc1ccc(OC)c(-c2nnc3n2N=C(c2ccc(OC(F)F)c(OCC4CC4)c2)CS3)c1	.	11	-36	6	1	47	.
O=[N+]([O-])c1ccc(Nc2nc(N/N=C\c3ccc4c(c3)OCO4)nc(N3CCCCC3)n2)cc1	-23	66*	27	7	47	23	37
CCCC[C@H](CN[C@@H](CNC)[C@H](C)CC)NCCC12CCC(CC1)C2	-43	51*	1	29	?	39	70*
COc1ccc(Nc2cccc3ccccc23)cc1	-72	65*	-40	-12	-14	-29	13
Nc1ccc(S(=O)(=O)c2ccccc2)nc1	1	.	1	2	-23	-3	.
Cc1c(Cl)cccc1Nc1ncccc1C(=O)OCC(O)CO (stereo not drawn)	-7	.	3	.	.	-1	.
C=CCOc1ccc(CN(C)c2ccc(S(=O)(=O)N3CCN(C)CC3)cc2[N+](=O)[O-])cc1	.	-28	11	14	46	1	.
C=CCc1c(C)nc(-c2ccccc2)nc1N/N=C/c1ccncc1	-95	65*	-10	-2	-16	-13	28
CCOc1ccc(-c2c(=O)n(OCc3ccccc3Br)c3ccccc3[n+]2[O-])c(OCC)c1	-27	-13	3	3	9	8	.
N=c1c(C(=O)NC2CCCC2)cc2c(=O)n3ccccc3nc2n1CCCN1CCOCC1	-21	.	-6	24	-12	8	.
O=C(NC1CCCCCC1)C1c2ccccc2C(=O)N1CCCN1CCOCC1 (stereo not drawn)	-12	.	4	-1	-10	1	.
COc1ccc2nc(SCC(=O)N3CC(=O)Nc4ccccc43)c(C#N)cc2c1	33	54*	15	12	-6	19	39
O=c1ccn(Cc2ccc(F)cc2)c2ccnc(C(F)(F)F)c12	20	.	-48	8	13	-1	.
O=C(O)C1C2C=CC(O2)C1C(=O)Nc1ccc2c(c1)OCCO2 (stereo not drawn)	1	.	-25	.	.	-6	.
Cc1ccc(N2C(=O)C3CC(c4ccccc4)=C4C5C=CC(C6C(=O)N(c7ccc(C)cc7C)C(=O)C56)C4C3C2=O)c(C)c1 (stereo not drawn)	12	51*	-5	3	0	-3	53*
SMILES	aSyn 5UTR inh	H9c2 TAG inh	697 NFkB inh	Gli-Sufu antag	Shn3 3UTR inh	Jurkat NFkB inh	TAG conf
COc1cccc(-c2cc(=O)c3cc(NC(C)=O)ccc3[nH]2)c1	5	63*	-11	-12	-24	33	34
Nc1cc(Nc2ccccc2)c2nonc2c1[N+](=O)[O-]	10	.	-5	9	-10	-11	.
Cc1cc2oc(=O)cc(CN3CCCCC3C)c2cc1Cl (stereo not drawn)	34	.	17	2	-3	14	.
O=C(N/N=C/c1ccc([N+](=O)[O-])s1)c1ccccc1Br	47	.	12	26	41	9	.
COc1cc(=O)[nH]c(SCc2c(F)c(F)c(F)c(F)c2F)n1	47	.	5	2	8	2	.
Fc1cccc(Nc2nc(-c3ccncc3)nc3ccccc23)c1	20	69*	13	20	-10	-25	63*
CCOC(=O)c1cc(-c2ccncc2)nc2c1c(C)nn2-c1ccccn1	-25	68*	-2	11	15	3	43*
Cc1ccc(-n2nc(C(=O)NCc3ccc(C)o3)c3c4ccccc4n(C)c3c2=O)cc1	14	53*	11	15	-4	3	21
Cc1ccc(-c2nn(-c3ccccc3)cc2CSC(=N)N)cc1	119*	53*	-21	20	-4	-3	109*
CC(=O)c1ccc(N2CCN(C(=O)CCC(=O)Nc3ccc4nc(N5CCN(C)CC5)cc(C)c4c3)CC2)cc1	-6	.	-19	27	2	3	.
Cc1ccnn2cc3c(=O)n(C)c(=O)n(C)c3c12	-9	.	29	.	.	-4	.
CC(C)(C)c1cc(NC(=O)C2(C)CCN2C(=O)C2(c3ccccc3)CCCC2)no1 (stereo not drawn)	.	53*	.	.	14	.	40
CC(=O)Nc1cc2cc(NS(=O)(=O)c3ccc(Cl)cc3)ccc2oc1=O	14	58*	5	3	-5	-1	10
COc1ccc(-n2cc(CN3CCCC3)c(-c3cccc(F)c3)n2)cc1	-25	80*	-16	1	-9	0	25
CNc1cc([N+](=O)[O-])ccc1N/C=C/C(=O)c1cccs1	-10	4	1	24	-27	-11	.
COc1cc2c(c(OC)c1OC)-c1ccc(OC)c(=O)cc1C(NC(=O)c1ccccc1)CC2 (stereo not drawn)	.	55*	.	45	0	.	69*
